From PubChem BioAssay AID1490 (National Center for Advancing Translational Sciences (NCATS), 2009)
Values joined by “and” are separate entries in the source; they are usually repeats but may differ in a detail not shown here. Identical values can stand only once. Among all 310,000 compounds or so, about 11,000 (3.5%) were called active. Not shown: some 4% with an inconclusive outcome. Calls follow the shape of the dose curve; as a rule, active = well fitted inhibition curve with a large enough effect; inconclusive = small, poorly fitted or top-dose-only effect, or another doubt; inactive = no such curve, though single readings can be large or run the other way. Only a selection was taken, and actives are over-represented in it overall.

molecular target: 4'-phosphopantetheinyl transferase ffp (Bacillus subtilis) (UniProt Q9F4F7); experiment: qHTS Assay for Inhibitors of Bacillus subtilis Sfp phosphopantetheinyl transferase (PPTase); settings: Biochemical Sfp PPTase activity;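 also: the enzyme is Sfp with the accession as filed and its product quenches rhodamine fluorescence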;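 as to Largest response in the series, negative = inhibition: 0% = enzyme reaction without inhibitor and -100% = no enzyme wells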
Excerpt: Assay Submitter: Michael Burkart, University of California, San Diego
Screening Center PI: Austin, C.P.
Screening Center: NIH Chemical Genomics Center [NCGC]
The covalent attachment of a phosphopantetheinyl (4'-PP) arm to a variety of synthases and other proteins is a key posttranslational protein modification. The 4'-PP is installed on the proteins post-translationally from coenzyme A (CoA) on a conserved serine residue by action of phosphopantetheinyl transferase (PPTase) enzymes. Phosphopantetheinylation is essential for synthase activity, and removal of the PPTase gene precludes natural product synthesis in microorganisms, or in the case of fatty acid biosynthesis, renders the organism unviable. PPTase enzymes belong to a distinct structural superfamily. Within bacteria, these enzymes are grouped into two classes based upon primary structure, the AcpS-Type and Sfp-Type PPTases.
Sfp-type PPTases, corresponding to an activator of surfactin production in Bacillus subtilis, are responsible for modifying type I polyketide and nonribosomal peptide synthases of prokaryotes. Sfp-type PPTases are responsible for the activation of a variety of pathogen-associated virulence factors. Among these compounds are toxins such as mycolactone from Mycobacterium ulcerans, siderophores such as vibriobactin from Vibrio cholerae or mycobactin from Mycobacterium tuberculosis, as well as the mycolic acids which form the waxy cell wall of Mycobacteria. The biosyntheses of these natural products are considered attractive targets for drug design.
In search of small molecule Sfp-PPTase inhibitors, a fluorescence quenching assay was developed for detection of Bacillus subtilis Sfp-PPTase enzymatic activity in a miniaturized high-throughput format. The consensus ybbr acceptor peptide […] was N-terminally labeled with Black Hole Quencher-2 (BHQ-2) and used in combination with rhodamine-labeled coenzyme A as a co-substrate.
Inhibition of Sfp-PPTase was detected by recording the fluorescence intensity change over a 30-minute reaction period at a 525 nm excitation and 598 nm emission. Reagents were supplied by Michael Burkart and Timothy Foley, University of California at San Diego.
This BioAssay deposition is for validation of the developed Sfp-PPtase assay.
Assay Buffer: 50 mM Hepes-Na pH 7.6, 10 mM MgCl2, 0.01% Nonidet P-40, and 0.01% BSA.
3 uL of Sfp-PPTase enzyme (final concentration 15 nM) and 1 uL of substrate mixture (final concentration for rhodamine-CoA and BHQ-2-YbbR 5 uM and 12.5 uM, respectively) dispensed in columns 1, 2, 5 - 48. Columns 1 and 2 used to generate neutral control (uninhibited reaction)
Three uL of reagents, consisting of buffer (in columns 3 and 4 as negative control) and Sfp-PPTase (in columns 1, 2, 5 - 48) were dispensed into 1,536-well Greiner black solid bottom plate. Compounds (23 nL) were transferred via Kalypsys pintool equipped with 1,536-pin array. The plate was incubated for 15 min at room temperature, followed by the addition of 1 uL substrate to start the reaction. The plate was then centrifuged at 1000 rpm for 15 seconds, and the fluorescence intensity recorded on a ViewLux High-throughput CCD imager (Perkin-Elmer) using standard BODIPY optics (525 nm excitation and 598 nm emission). The plate was then incubated for 30 minutes, and a second read on the ViewLux was performed. The fluorescence intensity difference over the 30-minute period was used to calculate the respective reaction rate for each well.
Potency is read from the fitted curve at half-maximal effect.

Potency, active:
CCOC(=O)Cc1csc(NC(=O)CSc2nc(C)cc(=O)[nH]2)n1 17.8 µM
O=C(N/N=C/c1ccccn1)c1cccnc1 2 µM
O=c1cc(CO)oc(C(Nc2cccc(C(F)(F)F)c2)c2ccccn2)c1O (stereo not drawn) 7.94 µM
S=c1nccc(-c2cc(Cl)sc2Cl)[nH]1 79.4 µM
CCN(CC)CCN1C(=O)C(=O)/C(=C(/O)c2ccc(OC)c(OC)c2)C1c1ccccn1 (stereo not drawn) 56.2 µM
CCC/C(C)=N\Nc1nc2c(c(=O)n(C)c(=O)n2C)n1C 39.8 µM
COc1cc(C(=S)NCc2ccccc2)cc(Br)c1O 8.91 µM
NC(N)=N/N=C/c1ccc(OCc2ccc(Cl)cc2Cl)cc1 31.6 µM
O=C(Oc1ccc(C(=S)N2CCOCC2)cc1)c1ccc(F)cc1 50.1 µM
O=C1C=CC(=O)N1c1ccc(N2CCCCC2)cc1 7.08 µM
COC(=O)c1cc(C)sc1NC(=O)CC1Nc2ccccc2NC1=O (stereo not drawn) 79.4 µM
O=C1C=C(c2ccc(Cl)cc2)C(=O)N1Nc1ccccc1 10 µM
CC(C)n1c(O)c(N=Nc2ccccn2)c2ccccc21 50.1 µM
Oc1c(C(c2ccccn2)N2CCOCC2)ccc2cccnc12 (stereo not drawn) 35.5 µM
CCc1c(C)[nH]c(=S)c(C#N)c1C 12.6 µM
O=C(Cn1c[n+](CC(=O)c2ccc([N+](=O)[O-])cc2)cn1)c1ccc([N+](=O)[O-])cc1 56.2 µM and 44.7 µM
CNC(=S)NNC(=O)c1oc2nc(-c3ccccc3)cc(-c3ccco3)c2c1N 12.6 µM

Largest response in the series, negative = inhibition, inactive:
COc1ccc(C(=O)c2c(C)c(CCC#N)n3ccccc23)c(OC)c1 0.761%
COc1cc(NC(=O)NCC2CCN(Cc3ccc(C)cc3)CC2)cc(OC)c1OC 4.55%
COCCN1CCn2c(nc3cc(NS(C)(=O)=O)ccc32)C1 11.6%
C/C(=N\NC(=O)C(N)=O)c1ccc2c(c1)OCCO2 -17.8%
O=C(COCc1cc(-c2ccc3c(c2)OCO3)on1)N1CCN(c2cccc(Cl)c2)CC1 -5.35%
CC(C)[C@@H](NC(=O)OC(C)(C)C)C(=O)NCC1CCC(C(=O)N[C@@H](Cc2ccccc2)C(=O)O)CC1 (stereo partly drawn) 6.54%
CCCOC1CCCN(C(=O)c2cc(COc3cncc(Cl)c3)on2)C1 (stereo not drawn) -1.29%
COC(=O)[C@@]1(Cc2ccc(F)cc2)[C@H]2c3cc(C(=O)N4CCCC4)n(Cc4ccc(OC(F)(F)F)cc4)c3C[C@H]2CN1C(=O)c1ccccc1 24.5%
O=C(NCCS(=O)(=O)N1CCN(c2ccccc2F)CC1)c1ccc(Br)o1 27.4%
Cc1cccc(C)c1NC(=O)C1CCCN1C(=O)OC(C)(C)C (stereo not drawn) 0.244%
C=CCCN(C(Cc1ccccc1)C(=O)OC)S(=O)(=O)c1cc(Br)ccc1Br (stereo not drawn) 7.63%
CC1(C)C2CCC1(CS(=O)(=O)NCCc1c[nH]c3ccccc13)C(=O)C2 (stereo not drawn) 3.13%
O=C(COc1ccc(S(=O)(=O)Nc2cccc(C(F)(F)F)c2)cc1)N1CCOCC1 9.23%
CCCS(=O)(=O)Nc1ccc(-c2cn3c(n2)SCC3)cc1 -22.5%
COc1ccc(C2/C(=C(/O)c3ccc(OC(C)C)cc3)C(=O)C(=O)N2CCCN2CCOCC2)cc1 (stereo not drawn) -22.3%
Cc1ccc(-n2c(C)nnc2SCC(=O)NC2CC2)cc1 4.57%
CCOc1ccc2nc(NCCNC(=O)C(C)(C)C)c(C)cc2c1 17.3%
Cc1cccc(N2CCN(S(=O)(=O)c3ccc(-c4cc(C)no4)s3)CC2C)c1 (stereo not drawn) 13.1%
CCc1ccc2nc(N(CCCN(C)C)C(=O)c3ccc4c(c3)OCCO4)sc2c1 -7.75%
CC(=O)Nc1ccc(NC(=O)CC2CCCC2)cc1 1.03%
COc1ccc(NS(=O)(=O)c2ccc(NC(=S)NC(=O)CC(C)C)cc2)cc1 3.37%
O=C(Nc1ccc(C(=O)N2CCCCC2)cc1)c1cccc([N+](=O)[O-])c1 17.2%
CCCC(=O)n1nc(-c2ccccc2)nc1N -3.09%
COc1ccc(C(=O)Nc2c(Cl)cc(Cl)cc2C(=O)N2CCC(C)CC2)cc1 11.9%
COc1ccc(C(=O)O/N=C(\N)Cc2ccc(Cl)cc2Cl)cc1OC 0.628%
COc1ccc(C(=O)NN2C(=O)C3C(c4ccccc4)C=CC(c4ccccc4)C3C2=O)cc1 (stereo not drawn) 33.4%
Fc1ccccc1COc1ccccc1CNCc1ccncc1 -8.76%
Cc1cccc(NC(=S)NC(=O)c2ccc(Br)o2)c1 -10.9%
Cc1ccc(C(=O)Oc2ccc(C(=S)N3CCOCC3)cc2)cc1 -21.7%
O=C(C1CC(=O)N(c2ccc(Br)cc2)C1)N1CCCC1 (stereo not drawn) 5.88%
CCOc1cccc(NC(=O)C2CCCN(S(=O)(=O)c3ccc(OC)cc3)C2)c1 (stereo not drawn) -5.07%
Oc1c(C(c2cccs2)N2CCN(c3ccc(F)cc3)CC2)sc2ncnn12 (stereo not drawn) 13.9%
COc1ccccc1Cc1nc(-c2ccc(C)cc2)no1 -1.19%
Cc1cc(NC(=O)CSc2nc3c(cc2C#N)CCCCC3)no1 15.4%
COc1ccc(N(C(=O)c2cccnc2)S(=O)(=O)c2ccc(OC)c(OC)c2)cc1 3.04%
CCOC(=O)C1CCN(C(=O)C2CCCN(S(=O)(=O)c3ccc(OC)c(Cl)c3)C2)CC1 (stereo not drawn) 3.96%
CC(C)(C)c1ccc(C(=O)N2CCC(C(=O)N3CCCCC3)CC2)cc1 4.51%
COC(=O)[C@]1(S(=O)(=O)c2ccccc2)C[C@@H]2ON=C(c3ccc(OC)cc3)[C@@H]2C1 -3.07%
CC(C)[C@H](NC(=O)N1CCn2c1nc1ccccc12)C(=O)NCCc1ccccc1 3.48%
O=C(NC1CCCC1)C(=O)c1c[nH]c2ccccc12 20.8%
CC(=O)Nc1cccc(C(=O)Nc2nc(C)cs2)c1 -6.97%
CC(NCc1cccs1)C(=O)Nc1cc(Cl)cc(Cl)c1 (stereo not drawn) -16.2%
CN1CCN(C(=O)c2ccccc2NC(=O)COc2ccccc2Cl)CC1 18.2%
COc1ccc2c3c1OC1CC(O)C=C[C@@]31CCN(C)C2 (stereo partly drawn) 17%
COc1ccc(CN2CCN(C(=O)CCC(=O)Nc3nnc(C(C)C)s3)CC2)cc1F 17.5%
Cc1ccc(S(=O)(=O)NCC(=O)N2CCOCCOCCOCCOCC2)cc1 7.3%
O=C(Nc1ccc(N2CCOCC2)c(Cl)c1)c1ccc(S(=O)(=O)N2CCOCC2)cc1 10.6%
COc1ccc(NC(=O)CN2C(=O)COc3ccc(S(=O)(=O)N4CCOCC4)cc32)c(OC)c1 15.2%
Cc1ccc(NS(=O)(=O)c2cn(C)c(=O)n(C)c2=O)c(C)c1 8.01%
COc1ccc(CCN2CC(C(=O)NCCN3CCNC3=O)CCC2=O)cc1 (stereo not drawn) 19%
Cc1cc(C(=O)Nc2c(C)nn(Cc3ccccc3)c2C)on1 18.5%
CCOC(=O)c1sc(NC(=O)CSc2ncccn2)c(C#N)c1C 15.3%
CCN(CC)/[N+]([O-])=N/Oc1cc(O/[N+]([O-])=N/N2CCCC2CO)c([N+](=O)[O-])cc1[N+](=O)[O-] (stereo not drawn) -6.67%
O=C(O)CCCCCCCCc1cn(CN2C(=O)c3ccccc3C2=O)nn1 -11%
CCOC(=O)CSc1nnc(-c2ccco2)n1C -9.26%
CC1CC(C)CN(CCCNC(=O)c2csc3c2CCCCC3)C1 (stereo not drawn) 5.49%
COc1cc(/C=N/NC(=O)c2cccnc2)ccc1OC(=O)c1cccc(Br)c1 9.75%
CCOC(=O)c1c(NC(=O)CSc2nccc(=O)[nH]2)sc(C)c1C 2.75%
COc1ccc(NC(=O)CSc2nc(SC)ns2)c(OC)c1 8.6%
N#Cc1cccc(-c2ccc3ncnc(NCc4cccs4)c3c2)c1 -14.8%
COC(=O)c1c(NC(=O)c2cccs2)sc2c1CCCC2 6.07%
CCOC(=O)c1csc(NC(=O)Nc2cccc(OC)c2)n1 7.72%
CC(C)C(=O)Nc1nnc(SCC(=O)N2C(C)CCCC2C)s1 (stereo not drawn) -17.7%
CCOc1ccc2nc(SC(CC)C(=O)Nc3cc(C)on3)sc2c1 (stereo not drawn) 9.59%
COc1ccc(/C=N/NC(=O)c2cccc(C(F)(F)F)c2)cc1 -22%
CCc1nc(SCC(=O)NNC(=O)c2ccc(C)cc2)c2ccccc2n1 10%
COc1ccc(C2c3[nH]c4ccccc4c3C[C@H]3C(=O)N(CC(C)C)CC(=O)N23)c(OC)c1 (stereo partly drawn) -0.0198%
CCn1cc(S(=O)(=O)c2cccc(C)c2)c(=O)c2cc(F)c(N3CCN(C)CC3)cc21 4.71%
Cc1cc(C(=O)N/N=C/c2ccc(N3CCOCC3)cc2)c(C)o1 16%
O=C(N/N=C/c1ccoc1)c1ccc(Cl)cc1Cl 5.37%
O=C1CCC(=O)N(c2ccccc2)N1 -3.33%
Cc1ccccc1NC(=O)c1cc(S(=O)(=O)Nc2cccc(C(=O)O)c2)ccc1Cl 17.9%
Cc1ccc(N2CCN(C(=O)c3cccs3)CC2)c(C)c1 -4.64%
Cc1nn(C)c(Oc2ccccc2)c1[N+](=O)[O-] 4.16%
COc1ccc(C)cc1NC(=O)c1[nH]c(C)c(C(C)=O)c1C 1.79%
COc1cccc(C2Nc3cccc4cccc(c34)N2)c1 6.1%
